esBAF inh – inhibitors of esBAF chromatin remodeling in mouse ES cells; AID 602393; reporter increase, % at 12.5 µM; 350,000 compounds, 2% hits; Bmi1-luciferase knock-in reporter, 24 h; 100% = twice the neutral-well signal; in the data active means activation above about 40%; inconclusive means no clear call, values can overlap the other calls;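 further: 0% = median of the plate's neutral control wells and 100% = double that signal; a rise in the Bmi1 reporter signal indicates esBAF inhibition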
N-glyco inh – N-linked glycosylation inhibition; D54 ERlucT glycosylation luciferase reporter, 24 h; percent of 100 nM tunicamycin response; reporter increase, % at 12.5 µM; 360,000 compounds, 0.23% hits; AID 588692;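 active means mean luciferase reporter signal, scaled so untreated is 0 and the glycosylation-blocking control 100, at or above a set limit in every replicate; inconclusive means mean reaches the limit but not every replicate does; inactive means mean below the limit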;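 further: luciferase carries N-glycosylation sites so blocking glycosylation raises the light; 0% = median of neutral control wells and 100% = median of 100 nM tunicamycin wells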
Wnt act – activates Wnt/beta-catenin signaling in a reporter cell assay; activation, % at 9.35 µM; activator, plate reader; AID 743398; 300,000 compounds, 1.2% hits; in the data active means activation above about 30%, passing the limit was not always enough; inconclusive means no clear call, values can overlap the other calls;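 further: 0% = neutral control wells and 100% = positive control wells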
MITF act – activators of MITF-driven TRPM1 promoter activity in SK-MEL-5 cells. SK-MEL-5 TRPM1-promoter luciferase, 24 h; % of positive control, neutral wells = 0. activation, % at 12.5 µM. 300,000 compounds, 0.75% hits;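 active means mean activation of at least 80% with every replicate also reaching 80%; inconclusive means mean reaches 80% but some replicate falls short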;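 further: 0% = neutral control wells and 100% = parthenolide positive control wells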
PvdQ acylase – blocks Pseudomonas aeruginosa PvdQ acylase activity | inhibition, % at 10 µM | 340,000 compounds, 0.063% hits | purified PvdQ acylase, fluorescence plate reader; in the data active means inhibition above about 30%, passing the limit was not always enough; inconclusive means no clear call, values can overlap the other calls;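 further: 0% = vehicle neutral wells and 100% = reference inhibitor wells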
Vif imaging – blocks HIV Vif function; HEK293T cells, Vif self-association by quenched fluorescence, imaging, 24 h; inhibition, % at 7.49 µM; 340,000 compounds, 0.35% hits; AID 602346; in the data active means inhibition above about 50%, passing the limit was not always enough; inconclusive means no clear call, values can overlap the other calls; inactive means below about 31%
Numbers without * were called inactive; ? = inconclusive; . = no result shown. An excerpt weighted towards active compounds, which were near 2.9% of everything screened.

SMILES	esBAF inh	N-glyco inh	Wnt act	MITF act	PvdQ acylase	Vif imaging
CC(=O)Nc1ccc2nc(-c3cccn3C)[nH]c2c1	51*	2	8	.	-11	6
C[C@H]1CN([C@@H](C)CO)C(=O)Cc2cc(NC(=O)Cn3cnnn3)ccc2O[C@H]1CN(C)S(=O)(=O)c1ccc(F)cc1	2	.	.	.	.	.
O=C(CNC(=O)c1cccs1)OCc1ccc(Br)cc1	.	0	3	8	0	-1
CN(C)c1ccc(N/C=C/C(=O)c2ccco2)cc1	2	-16	43*	21	-1	17
c1csc(-c2nc(CN3CCSCC3)cs2)c1	-49	-19	43*	-9	-13	-5
Cn1cccc1C(=O)OCc1csc(-c2ccccc2)n1	.	-15	71*	22	-1	-20
Cc1cc2oc(C(=O)Nc3cccnc3)c(C)c2cc1C	78*	2	10	77	-11	1
Oc1c(C=Nc2ccc(Cl)cn2)sc2ccccc12	.	-2	46*	46	-9	3
O=C(O)Cn1cnc2ccccc2c1=O	-8	1	.	-3	-10	4
CCN(Cc1ccccc1)c1ccc(/C=C(\C#N)c2ccccn2)cc1	77*	-3	96*	121*	-15	-15
CCCc1ccc(-c2csc(NC(=O)C3=COCCO3)n2)cc1	65*	0	20	68	-14	-13
C[C@H]1CN([C@@H](C)CO)C(=O)Cc2cc(NC(=O)Nc3ccc4c(c3)OCO4)ccc2O[C@@H]1CN(C)Cc1ccccc1	48*	.	.	.	.	.
CC(C)C1N=C(c2ccc3c(c2)OCO3)CC(c2ccccc2O)N1 (stereo not drawn)	47*	37*	.	19	-3	0
CCC(C)C(=O)Nc1nc2ccc(OC)cc2s1 (stereo not drawn)	.	-2	43*	.	-2	-1
O=C(Nc1ccccc1Cl)N1[C@H](CO)[C@@H]2c3ccccc3NC[C@@H]21	61*	.	.	.	.	.
CCC(C)(C)C(=O)O[C@H]1C[C@@H](C)C=C2C=C[C@H](C)[C@H](CC[C@@H]3C[C@@H](O)CC(=O)O3)[C@H]21	-11	45*	-3	19	6	5
CC(=O)c1cccc(NC(=O)c2cnn3ccccc23)c1	20	0	17	.	8	?
Cn1c(SCC(=O)c2ccccc2)nnc1-c1ccncc1	-3	2	4	6	-2	6
COc1ccc(NC(=O)CSc2nc(SC)ns2)cc1	56*	-3	?	108*	-20	-2
O=C(C=NNc1ccccc1)c1ccccc1	-45	-13	58*	52	-6	-3
C[C@H](CO)N1C[C@H](C)[C@@H](CN(C)C(=O)Nc2ccc(F)cc2)Oc2ccc(NC(=O)CCC(F)(F)F)cc2CC1=O	0	.	.	.	.	.
Clc1ccc(-n2ncc3c(NCc4ccccn4)ncnc32)cc1	68*	2	27	38	-8	-9
CC(=O)Nc1ccc(S(=O)(=O)C(C#N)c2nc3ccccc3nc2NCCO)cc1 (stereo not drawn)	-1	2	46*	1	2	4
COc1ccc(C(=O)O/N=C(\N)c2cccc(C)c2)cc1OC	69*	6	21	65	-19	-5
COc1cccc(-c2ccc3nccn3c2)c1	49*	2	-3	.	.	5
SMILES	esBAF inh	N-glyco inh	Wnt act	MITF act	PvdQ acylase	Vif imaging
C=CC(C)(O)CCCC(C)CCCC(C)CCCC(C)C (stereo not drawn)	8	-1	7	2	-12	160*
O=C(CNC(=O)c1ccc(Br)cc1)NCC(=O)OCc1ccc(Cl)cc1	9	1	-2	-15	-3	3
O=C1O[C@@H](c2ccc(O)cc2)Cc2cccc(O)c21	6	1	-1	-15	-10	3
COC(=O)c1nn(-c2ccc3c(c2)OCO3)cc1O	.	-5	.	44	-3	1
CS(=O)(=O)c1ccc2nc(NC(=O)c3ccccc3)sc2c1	16	-10	0	.	-6	-3
COCCOc1cc(NC(=O)c2cccc(OC)c2)c(Cl)cc1Cl	.	0	-3	-4	0	-4
COc1ccc(NC(=O)N(C)C[C@H]2Oc3c(NC(=O)Nc4ccc(C(F)(F)F)cc4)cccc3C(=O)N([C@H](C)CO)C[C@H]2C)cc1	-2	.	.	.	.	.
COc1ccccc1-c1ccc([C@@H]2[C@@H](CO)N3CCCCN(C(=O)NC4CCCC4)C[C@H]23)cc1	-4	.	.	.	.	.
Cc1ccc(OCC(=O)Nc2ccc3c(c2)ncn3C)cc1	-7	2	-2	5	-1	11
O=S1(=O)CCN(Cc2csc(-c3cccs3)n2)CC1	.	-9	-1	32	-13	2
CN(C)C(=O)C[C@H]1CC[C@@H](NC(=O)NC2CCCCC2)[C@H](CO)O1	-1	.	.	.	.	.
CCCN1C(=O)c2ccc(C(=O)Nc3nccs3)cc2C1=O	43*	1	3	.	4	11
CC=Cc1ccc2n(c1=O)C[C@H]1[C@H](CO)[C@@H](C(=O)N[C@@H](C)c3ccccc3)[C@@H]2N1CC (mixture of isomers)	3	.	.	.	.	.
CO[C@@H]1CN(C)C(=O)c2ccc(NC(=O)c3ccc(F)cc3)cc2OC[C@H](C)N(C(=O)CC2CC2)C[C@@H]1C	1	.	.	.	.	.
C[C@@H]1CN([C@@H](C)CO)C(=O)Cc2cc(NS(=O)(=O)c3ccc(Cl)cc3)ccc2O[C@H]1CN(C)C(=O)Nc1ccc2c(c1)OCO2	-5	.	.	.	.	.
COC(=O)c1ccc(N2CCN(c3ccccc3)CC2)nc1	50*	2	25	100*	5	6
C[C@H](CO)N1C[C@H](C)[C@H](CN(C)C)Oc2ccc(NC(=O)CCN3CCOCC3)cc2C1=O	-7	.	.	.	.	.
Cc1ccc(S(=O)(=O)Nc2ccc3c(c2)C(=O)N([C@@H](C)CO)C[C@H](C)[C@@H](CN(C)C(=O)CCC(F)(F)F)OCCCC[C@@H](C)O3)cc1	1	.	.	.	.	.
Cc1nc2ccccn2c1C(=O)/C=C/c1ccc(F)cc1	100*	-2	.	-10	2	10
COc1ccc(NC(=O)Nc2ccc3c(c2)[C@H]2C[C@@H](CC(=O)O)O[C@@H](CO)[C@H]2O3)cc1	-5	.	.	.	.	.
CC(C)OC(=O)COc1cc(O)c2c(=O)cc(-c3ccccc3)oc2c1	.	2	6	-6	-2	-13
COc1ccc(CCNC(=O)c2cccn2C)cc1	50*	-1	18	74	-13	-7
N#C[C@H]1[C@@H](c2ccc(C#CC3CC3)cc2)[C@H](CO)N1S(=O)(=O)c1ccccc1	-1	.	.	.	.	.
CC(=O)Oc1ccc(C)cc1-n1nc2ccccc2n1	40	-4	77*	.	11	-6
CN(C)/C=C/C(=O)c1ccc(Oc2ccccc2)cc1	51*	-4	-3	58	24	20
C[C@H]1CN([C@@H](C)CO)C(=O)Cc2cc(NC(=O)Nc3ccc4c(c3)OCO4)ccc2O[C@@H]1CN(C)Cc1ccc(-c2ccccc2)cc1	4	.	.	.	.	.
